Assay outcomes deposited in PubChem BioAssay by several laboratories.
The list is not random: actives were taken first. Their share in the collection is about 3.5%.
Mtb UGM inh: inhibitors of M. tuberculosis UDP-galactopyranose mutase. actives 0.06% (n = 320,000). purified UGM, fluorescence polarization probe displacement. inhibition, % at 10 µM; in the data active = inhibition above about 10%, passing the limit was not always enough
Target sequence (P9WIQ1 whole entry, looked up): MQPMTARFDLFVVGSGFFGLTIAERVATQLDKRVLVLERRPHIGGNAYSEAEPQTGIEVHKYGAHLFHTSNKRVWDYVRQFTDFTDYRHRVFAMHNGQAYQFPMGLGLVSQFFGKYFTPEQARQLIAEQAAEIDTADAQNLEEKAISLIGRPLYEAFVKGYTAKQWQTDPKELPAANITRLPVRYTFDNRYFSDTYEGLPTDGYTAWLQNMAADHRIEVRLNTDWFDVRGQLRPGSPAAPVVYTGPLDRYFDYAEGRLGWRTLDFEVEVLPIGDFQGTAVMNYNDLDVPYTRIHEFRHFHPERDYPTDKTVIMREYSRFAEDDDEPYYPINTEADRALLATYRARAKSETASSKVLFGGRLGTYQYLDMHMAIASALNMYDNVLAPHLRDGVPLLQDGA
GDH-TPI counter: counter-screen for M. tuberculosis FBA inhibitors: GDH-TPI coupled enzymes | GDH-TPI coupled enzyme counterscreen, NADH absorbance | inhibition, % at 4.8 µM | actives 1.2% (n = 360,000); in the data active = inhibition above about 30%
FBA Mtb inh: Mtb fructose-bisphosphate aldolase inhibition; P9WQA3; purified M. tuberculosis FBA, fluorescence read-out; inhibition, % at 1 µM; actives 2.3% (n = 360,000); in the data active = inhibition above about 27%
Rv3671c protease: inhibitors of M. tuberculosis serine protease Rv3671c; P9WHR9; inhibition, % at 5.96 µM; actives 0.048% (n = 320,000); AID 2606; in the data active = inhibition above about 38%;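 note: extracellular domain of Rv3671c used as enzyme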
Each line names hits and unclear results; the compound was inactive in the other large screens.

O=C(/C=C/[C@H]1O[C@@H](n2cnc3c(NC(=O)c4ccccc4)ncnc32)[C@H](O)[C@@H]1O)NCc1cccs1	none (no result: Mtb UGM inh, GDH-TPI counter, Rv3671c protease)
CN(C)/C(CN1CCN(C=O)CC1)=C1\N=C(c2ccccc2)OC1=O	GDH-TPI counter 36
N#CCCN1CCN(C(=S)c2ccc(-c3cccc(Cl)c3)o2)CC1	GDH-TPI counter 39
COC(=O)c1sc(-c2ccc(Cl)cc2)cc1NC(=O)c1ccccc1C(=O)O	GDH-TPI counter 31.7
C[C@@H]1C(=O)O[C@H](C)[C@H]1C[C@@H](O)[C@](C)(O)C1CC[C@@]2(O)C3=CC(=O)[C@@H]4C[C@@H](O)[C@@H](O)C[C@]4(C)C3CC[C@]12C (stereo partly specified)	none
Cc1c(CCC(=O)NC2CC2)c(=O)oc2cc(O)ccc12	FBA Mtb inh active
COc1ccc(C2/C(=C(/O)c3ccc(F)cc3)C(=O)C(=O)N2CCCN2CCOCC2)cc1OC (stereo unspecified)	none
Cc1ccnc2nc(C(=O)Nc3nc4ccccc4s3)nn12	GDH-TPI counter 41.1
CC(C)(C)NC(=O)c1ccc(COc2ccc(Cl)cc2Cl)o1	none
Cc1ccc(N(C)S(=O)(=O)c2c(C)noc2/C=C/N(C)C)cc1	GDH-TPI counter 34
Oc1ccc(/C=N/NC(=S)Nc2cccnc2)cc1O	GDH-TPI counter 34
CCN(CC)Cc1c(O)ccc2c(=O)c(-c3ccccc3OC)coc12	FBA Mtb inh 115.9
O=C1CCCC2=C1C(c1ccc(O)c(O)c1)c1c(ccc3ncccc13)N2 (stereo unspecified)	none
Nc1ccc(C(=O)Nc2nc3ccccc3s2)cc1	GDH-TPI counter 34.1
O=C1OC(c2ccccc2)=N/C1=C\C=C\c1ccco1	none
CC(=O)c1sc(Nc2ccccn2)nc1C	GDH-TPI counter 47
CC(=O)Nc1cnc(-c2cc(C)c(O)c(C)c2)cn1	GDH-TPI counter 32 (no result: Mtb UGM inh, Rv3671c protease)
COCCNC(=S)N/N=C(\C)c1ccccc1O	GDH-TPI counter 31
COC(=O)c1ccc(Oc2c(C)oc3c(CN4CCN(C)CC4)c(O)ccc3c2=O)cc1	FBA Mtb inh active
Cc1cc(OCC(=O)N2CCN(c3ccccc3)CC2)c2c(C)cc(=O)oc2c1	none
COc1ccc(/C=N/NC(=O)c2cccs2)c2ccccc12	GDH-TPI counter 32.0
CCc1ccc(NC(=O)N2CCN(C(=O)C3CCCO3)CC2)cc1 (stereo unspecified)	none
CCCOc1ccc(/C=C/c2c([N+](=O)[O-])c(=O)n(C)c(=O)n2C)cc1	GDH-TPI counter 39
OCC(O)[C@@H](O[C@H]1O[C@H](CO)[C@@H](O)[C@H](O)[C@H]1O)[C@H](O)[C@@H](O)CO (stereo partly specified)	none
COc1cccc2cc(C(=O)c3ccc([N+](=O)[O-])cc3)oc12	none
c1cnn(-c2cncc(-n3cccn3)n2)c1	GDH-TPI counter 32
O=C(c1ccccc1)c1ccc2nc(-c3ccc(NC(=O)c4ccccc4F)cc3)[nH]c2c1	none
CC(C)C(=O)N1CCCC1(C)C(=O)Nc1cccc(Oc2ccccc2)c1 (stereo unspecified)	none (no result: Mtb UGM inh, Rv3671c protease)
COc1cc(C(=O)Nc2cc(-c3cn4cccnc4n3)ccc2C)cc(OC)c1OC	FBA Mtb inh active
COCc1nc(-c2ccc(-c3ccccc3)nc2OC)no1	none
Cc1cc(=O)oc2cc(OCC(=O)N3CCN(Cc4ccc5c(c4)OCO5)CC3)ccc12	none
COc1cc(C(=O)NCC2(N(C)C)CCCCC2)ccc1OCc1ccccc1	none
CCCC(=O)N1CCC1(C)C(=O)Nc1ccc(OC)c(OC)c1 (stereo unspecified)	none (no result: Mtb UGM inh, Rv3671c protease)
c1cncc(-c2ccnc3ncnn23)c1	none
CCCCCC(=O)N1C[C@H](O)[C@@H](n2cc(COC(=O)c3ccccc3)nn2)C[C@@H]1c1ccc(Cl)cc1	none (no result: Mtb UGM inh, Rv3671c protease)
COc1ccccc1NS(=O)(=O)c1cccc(C(=O)N/N=C/c2ccc(OCC(=O)O)cc2)c1	none
O=C(CCN1C(=O)S/C(=C\c2ccccc2)C1=O)NC1CCS(=O)(=O)C1 (stereo unspecified)	GDH-TPI counter 36
O=[N+]([O-])c1cccc(/C=C/c2nc[nH]c2[N+](=O)[O-])c1	GDH-TPI counter 42
N#CC1C(=O)Nc2cccnc21 (stereo unspecified)	FBA Mtb inh active (no result: Mtb UGM inh, Rv3671c protease)
Cc1nc(NC(=O)c2cc3ccccc3o2)sc1C	GDH-TPI counter 30.9
COCCCn1c(C(=O)NC2CCCCC2C)cc2c(=O)n3cccc(C)c3nc21 (stereo unspecified)	none
O=S1(=O)CCN2C=C(Cl)C=C(Cl)C2=N1	FBA Mtb inh 140.2
COc1cccc(CNC(=O)COc2cc3c(c4oc(=O)cc(C)c24)CCC(C)(C)O3)c1	FBA Mtb inh 167.7
COc1ccccc1-c1cnc(C(O)c2ccc(SC)cc2)[nH]1 (stereo unspecified)	none (no result: Mtb UGM inh, Rv3671c protease)
O=C(Cc1cccc(C(F)(F)F)c1)OCN1C(=O)c2ccccc2C1=O	none
COc1ccccc1C(=O)NCCCN1CCCC1=O	none
CC1CN(S(=O)(=O)c2ccc(C(=O)N(C)C3CCCCC3)cc2)CC(C)O1 (stereo unspecified)	none
CC(C)(CNc1ccc(C(F)(F)F)cc1[N+](=O)[O-])N1CCOCC1	none
Nc1ccccc1/C=C/c1ccccc1N	FBA Mtb inh 146 (no result: Mtb UGM inh, Rv3671c protease)
COc1ccc2cc3cc(C(=O)NCCN4CCc5ccccc5C4)sc3nc2c1	none
CCCCc1nc(C(N)=O)c2[nH]c(=O)n(-c3ccccc3F)c2n1	FBA Mtb inh 136
CCCCNC(=O)c1c(C)cc(=O)oc1C	GDH-TPI counter 33
O=C(Nc1ccc(OC(F)(F)F)cc1)NC1CCC(Oc2ccc(C(=O)O)cc2)CC1 (stereo unspecified)	none
O=C(O)C/C(=C\c1cccc(NC(=O)c2ccccc2Cl)c1)c1nc2ccccc2s1	none
O=C(Cc1cccc2ccccc12)NCC1CCCO1 (stereo unspecified)	none
C=CCNc1oc(/C=C/c2ccccc2)nc1C#N	GDH-TPI counter 47.6, FBA Mtb inh active
CC(Oc1ccc(Br)cc1)C(=O)NCCCN1CCCC1=O (stereo unspecified)	none
O=C(N/N=C/c1c(O)n(C2CC2)c(=S)[nH]c1=O)c1ccccc1O	none
CC1(C)Cc2c(C#N)c(N3CCN(C(=O)c4ccco4)CC3)nc(Cc3ccccc3)c2CO1	none
N=c1oc2cc(O)ccc2cc1C(=O)Nc1nc2ccccc2s1	FBA Mtb inh active
O=C(Nc1ccncc1)c1cccc(S(=O)(=O)N2CCCC2)c1	none
COc1ccc(-c2cn3cccnc3n2)cc1NC(=O)C1CC1	none
O=C(CCCC(=O)NCC1CCCO1)NCC1CCCO1 (stereo unspecified)	none
COc1ccccc1CNC(=O)COC(=O)c1cnccn1	none
O=C(/C=C/c1ccco1)Nc1nc(-c2ccccc2)cs1	none
COc1cc(OC)c(N2CC(C(=O)Nc3cccc(C(=O)NC4CC4)c3)CC2=O)cc1Cl (stereo unspecified)	none (no result: Mtb UGM inh, Rv3671c protease)
CCN(CC)c1ccc(C(=O)OCC(=O)NCC2CCCO2)cc1 (stereo unspecified)	GDH-TPI counter 32
Cc1cc(=O)oc2c3c(cc(OCC(=O)NCc4cccnc4)c12)OC(C)(C)CC3	FBA Mtb inh active
COc1ccc(-c2cc(C(F)(F)F)nc(SCC(N)=O)n2)cc1	FBA Mtb inh 114
COC(=O)[C@]1(C)N[C@H](CN(C)C(=O)Nc2ccc(OC)cc2)[C@@H]2C(=O)N(Cc3ccccc3)C(=O)[C@@H]21	none
